Reference: PubChem BioAssay AID1792 (The Scripps Research Institute Molecular Screening Center, 2009)
The whole screen tested about 16,000 compounds, of which about 130 (0.81%) were called active. What follows is part of a selection rich in actives, with near analogues and random picks from the rest. Unmarked numbers belong to inactive results. No stated cut-off is given here; in the data, active means inhibition above about 75%; inactive means the rest.

The compounds below were run against NADPH oxidase 1 (Homo sapiens) (UniProt Q9Y5S8) (assay: blocks human NADPH oxidase 1 activity (AID 1792)). Settings: HT29 cells, luminol chemiluminescence ROS; at 6.7 µM; stronger effect = higher value.
NADPH oxidase 1 (Homo sapiens), sequence (Q9Y5S8 whole entry, looked up): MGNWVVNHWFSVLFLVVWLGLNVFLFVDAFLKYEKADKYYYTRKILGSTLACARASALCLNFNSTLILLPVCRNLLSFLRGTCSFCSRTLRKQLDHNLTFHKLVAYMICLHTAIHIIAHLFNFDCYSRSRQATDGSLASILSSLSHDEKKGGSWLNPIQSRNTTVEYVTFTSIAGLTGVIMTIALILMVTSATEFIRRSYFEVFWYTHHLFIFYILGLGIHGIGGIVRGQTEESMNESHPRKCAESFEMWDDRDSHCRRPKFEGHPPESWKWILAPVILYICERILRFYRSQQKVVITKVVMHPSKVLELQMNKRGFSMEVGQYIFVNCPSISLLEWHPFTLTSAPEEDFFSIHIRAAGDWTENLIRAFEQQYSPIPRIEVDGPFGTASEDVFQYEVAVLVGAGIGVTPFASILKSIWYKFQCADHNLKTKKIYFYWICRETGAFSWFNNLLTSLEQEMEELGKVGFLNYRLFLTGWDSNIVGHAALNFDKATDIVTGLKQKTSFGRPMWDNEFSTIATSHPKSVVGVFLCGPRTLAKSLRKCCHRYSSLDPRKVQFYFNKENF

SMILES | inhibition
Cc1ccc(OC(=O)c2nn(-c3ccccc3)nc2C)c([N+](=O)[O-])n1 | -75.6%
CCOC(=O)/C(C#N)=C/c1ccc(-c2nccs2)cc1C(C)(C)C | 8.33%
CCOC(=O)c1sc(SC)c(-c2ccccc2)c1N | 0%
N/C(=N/OC(=O)NC(=O)c1c(Cl)cccc1Cl)c1ccc(F)cc1F | -11.4%
CCOC(=O)N1CCN(CC(O)COc2ccc(OC(F)(F)F)cc2)CC1 (configuration not stated) | -47.2%
CCOC(=O)c1sc2ccccc2c1N | -25.5%
Cc1ccc(S(C)(=O)=NC(=O)NS(=O)(=O)Oc2ccc(Cl)cc2Cl)cc1 (configuration not stated) | -64.7%
c1ccc(CN2CCN(Cn3nnc4ccccc43)CC2)cc1 | -54.1%
COC(=O)c1ccccc1N(C)C(=O)c1cc(OC)c(OC)c(OC)c1 | -18%
OC(c1ccncc1)c1c[nH]c2ccccc12 (configuration not stated) | -46.2%
Cc1c(S(=O)(=O)c2ccc(Cl)cc2)csc1C(=O)Nc1ccc2c(c1)OCCO2 | -34.3%
Nc1[nH]c(=O)nc2nc[nH]c12 | 10.8%
O=C(Cn1nnc2ccccc21)NCCSCc1ccco1 | 16.2%
Cc1ccc2sc(NC(=O)NC(=O)c3c(Cl)cccc3Cl)nc2c1 | -14.9%
Clc1ccc(CO/N=C/c2nc3ccccc3s2)cc1 | -46.7%
O=[N+]([O-])c1ccc(CSc2nc3cc(Cl)c(F)cc3[nH]2)cc1 | 10.8%
Cc1nn(C)c(C)c1Sc1nccc(-c2cccnc2)n1 | 17.5%
O=C(c1ccc(C#Cc2ccccc2)o1)N1CCCCC1 | -23.7%
N#Cc1nccnc1N1CCN(C(=O)c2ccccc2)CC1 | -2.33%
CC(C)CC(NC(=O)OC(C)(C)C)C(=O)OCc1ccc(CC(=O)O)cc1 (configuration not stated) | -5%
OC(CNCc1ccc2c(c1)OCO2)COc1ccccc1 (configuration not stated) | -16.2%
COC(=O)c1cccc(CSc2ncccc2C(=O)O)c1 | -48.1%
NNC(=O)c1csc(COc2ccc(C3SCCS3)cc2)n1 | 4.76%
CC(C)n1c(SCC(=O)c2cccc([N+](=O)[O-])c2)nc2cc(C(F)(F)F)ccc21 | 4.76%
Cc1nc(-c2ccccc2)sc1-c1nnc(C2CC2)o1 | -8.29%
CCOC(=O)c1cc(C)nc(Sc2ccccc2NC(=O)Nc2ccc(Cl)cc2)c1C#N | 34.3%

SMILES | inhibition
O=C1OC2(CCCCC2)OC1c1ccccc1 (configuration not stated) | -30.5%
O=c1c(-c2nc(-c3ccc(C(F)(F)F)cc3)no2)cnc2n1CCS2 | -4.83%
O=C1CCC(=O)N(c2ccccc2)N1 | 5.82%
O=C(NCc1ccc2c(c1)OCO2)c1cccc2c1OCCCO2 | -22.4%
CC1(C)c2ccccc2-n2c1cc(O)c(-c1ccccc1)c2=O | -50%
FC(F)(F)c1cnc(NN=C2CCSCC2)c(Cl)c1 | -21.6%
CCCCc1ccc(S(N)(=O)=O)cc1 | -14.9%
Cc1[nH]c2c(F)cc(F)cc2c(=O)c1I | -29.2%
COC(=O)c1c(C)noc1-c1ccno1 | -21.7%
Cc1cc(Cl)ccc1NC(=S)NNC(=S)Nc1ccc(F)cc1 | 87.6% (active)
COc1ccc(NC(=S)Nc2ccc(OC)cc2)cc1 | 3.7%
CN(C)c1ccc(C=Nc2ccc(S(N)(=O)=O)cc2)cc1 | -7.18%
O=C(CSC1=NCCc2ccccc21)Nc1ccc(F)cc1F | 0%
CC(=O)Nc1ccc(F)cc1F | -7.89%
FC(F)(F)c1cccc(-n2c(-c3ccncc3)n[nH]c2=S)c1 | -29.9%
COc1ccc(OCCC(=O)NNC(=S)Nc2cc(Cl)ccc2Cl)cc1 | -22.8%
N#CNC(N)=Nc1cc(Cl)ccc1Cl | -53.6%
O=C1C(Cl)=C(Oc2cc(Cl)c(Cl)cc2Cl)C(=O)c2ccccc21 | 64%
CCOC(=O)c1c[nH]n2c(=O)c3c(nc12)CCC3 | -13%
N#C/C(=C\c1sccc1Oc1ccccc1)S(=O)(=O)c1ccc(C(F)(F)F)cn1 | -16.5%
CSc1sc(C(=O)NC2CC2)c(-c2ccc(Cl)cc2)c1C#N | -9.35%
CN(NS(=O)(=O)CS(C)(=O)=O)c1ncccc1[N+](=O)[O-] | -4.72%
CSc1ccc(C(F)(F)F)cc1NC(=S)Nc1ccccc1 | -18%
CC(=O)NC(Cc1c[nH]c2ccccc12)C(=O)O (configuration not stated) | -15.3%
Cn1nnnc1SCC(=O)Nc1ccc(OC(F)(F)F)cc1 | 12%
CC1(C)CC(=O)c2c(NCc3ccco3)sc(C#N)c2C1 | -14.6%
